Assay in all cases: PBM; 200 nM protein, PBS
What all share (conditions): dsDNA, one strand shown

The target of one assay is T1, VENTX (Homo sapiens, UniProt O95231 78-163, R121Q).
T1 sequence: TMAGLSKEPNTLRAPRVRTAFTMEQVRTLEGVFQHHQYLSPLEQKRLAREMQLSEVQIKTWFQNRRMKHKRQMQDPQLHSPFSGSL

The target of assay [1] is HOXA4 (Homo sapiens, UniProt Q00056 201-287, W262R).
Assay [2] deals with HOXA7 (Homo sapiens, UniProt P31268 116-202).
Assay [3] has as its target ALX4 (Homo sapiens, UniProt Q9H161 200-286).
The target in assay [4] is PRRX1 (Homo sapiens, UniProt P54821 80-166, F113S).
Chain of PRRX1 (Homo sapiens, UniProt P54821 80-166, F113S) (P54821 80-166 F113S): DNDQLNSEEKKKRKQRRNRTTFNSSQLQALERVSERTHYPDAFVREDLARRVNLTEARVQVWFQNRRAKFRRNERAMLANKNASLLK
In assay [5] the target is HOXB6 (Homo sapiens, UniProt P17509 132-218, K202E).
Chain of HOXB6 (Homo sapiens, UniProt P17509 132-218, K202E) (P17509 132-218 K202E): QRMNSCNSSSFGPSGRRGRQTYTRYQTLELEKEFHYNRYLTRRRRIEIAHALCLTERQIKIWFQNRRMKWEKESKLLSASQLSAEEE
Assay [6] concerns the target ALX4 (Homo sapiens, UniProt Q9H161 200-286, Q225E).
Assay [7] concerns the target HOXA2 (Homo sapiens, UniProt O43364 129-215, R185T).
Assay [8] addresses MSX2 (Homo sapiens, UniProt P35548 130-214, R199I).
Assay [9] concerns the target HOXA2 (Homo sapiens, UniProt O43364 129-215, R185K).
For assay [10], the target named is HOXA4 (Homo sapiens, UniProt Q00056 201-287).
Chain of HOXA4 (Homo sapiens, UniProt Q00056 201-287) (Q00056 201-287): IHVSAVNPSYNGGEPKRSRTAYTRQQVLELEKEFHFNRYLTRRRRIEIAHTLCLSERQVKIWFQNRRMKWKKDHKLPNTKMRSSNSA
Assay [11] concerns the target MSX2 (Homo sapiens, UniProt P35548 130-214).
Assay [12] concerns the target MSX2 (Homo sapiens, UniProt P35548 130-214, F161Y).
Assay [13] has as its target VAX1 (Homo sapiens, UniProt Q5SQQ9 86-172, T142I).
Assay [14] addresses HOXA7 (Homo sapiens, UniProt P31268 116-202, W177C).
The next assay has as its target ALX1 (Homo sapiens, UniProt Q15699 118-204).
Assay [15] deals with HOXA4 (Homo sapiens, UniProt Q00056 201-287, W262F).
Chain of HOXA4 (Homo sapiens, UniProt Q00056 201-287, W262F) (Q00056 201-287 W262F): as the sequence (Q00056 201-287) above, with W62F counted along it
The target in assay [16] is PRRX1 (Homo sapiens, UniProt P54821 80-166).
Chain of PRRX1 (Homo sapiens, UniProt P54821 80-166) (P54821 80-166): as the sequence (P54821 80-166 F113S) above, with S34F counted along it
Assay [17] has as its target VAX1 (Homo sapiens, UniProt Q5SQQ9 86-172, K157R).
Assay [18] concerns the target HOXB6 (Homo sapiens, UniProt P17509 132-218).

Chain of MSX2 (Homo sapiens, UniProt P35548 130-214) (P35548 130-214): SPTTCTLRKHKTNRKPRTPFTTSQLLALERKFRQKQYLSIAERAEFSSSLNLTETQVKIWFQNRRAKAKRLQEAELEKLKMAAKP
Chain of HOXA2 (Homo sapiens, UniProt O43364 129-215, R185T) (O43364 129-215 R185T): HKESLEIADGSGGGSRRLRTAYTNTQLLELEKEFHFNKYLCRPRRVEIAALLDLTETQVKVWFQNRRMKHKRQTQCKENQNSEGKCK
Chain of HOXA4 (Homo sapiens, UniProt Q00056 201-287, W262R) (Q00056 201-287 W262R): as the sequence (Q00056 201-287) above, with W62R counted along it
Chain of HOXB6 (Homo sapiens, UniProt P17509 132-218) (P17509 132-218): as the sequence (P17509 132-218 K202E) above, with E71K counted along it
Chain of HOXA2 (Homo sapiens, UniProt O43364 129-215, R185K) (O43364 129-215 R185K): as the sequence (O43364 129-215 R185T) above, with T57K counted along it
Chain of MSX2 (Homo sapiens, UniProt P35548 130-214, R199I) (P35548 130-214 R199I): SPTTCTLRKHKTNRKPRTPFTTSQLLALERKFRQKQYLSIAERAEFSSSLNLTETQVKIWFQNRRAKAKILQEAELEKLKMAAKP
Chain of HOXA7 (Homo sapiens, UniProt P31268 116-202) (P31268 116-202): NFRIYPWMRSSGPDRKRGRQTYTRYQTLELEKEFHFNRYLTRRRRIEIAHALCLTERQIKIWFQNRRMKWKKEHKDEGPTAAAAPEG
Chain of VAX1 (Homo sapiens, UniProt Q5SQQ9 86-172, T142I) (Q5SQQ9 86-172 T142I): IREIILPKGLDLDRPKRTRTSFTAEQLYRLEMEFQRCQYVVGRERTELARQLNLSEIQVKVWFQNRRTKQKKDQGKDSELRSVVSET
Chain of ALX1 (Q15699 118-204): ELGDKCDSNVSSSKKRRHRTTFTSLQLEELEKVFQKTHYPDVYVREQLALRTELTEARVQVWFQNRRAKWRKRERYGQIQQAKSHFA
Chain of ALX4 (Homo sapiens, UniProt Q9H161 200-286, Q225E) (Q9H161 200-286 Q225E): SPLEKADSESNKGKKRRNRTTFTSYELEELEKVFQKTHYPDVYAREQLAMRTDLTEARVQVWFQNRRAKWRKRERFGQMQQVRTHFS
Chain of VAX1 (Homo sapiens, UniProt Q5SQQ9 86-172, K157R) (Q5SQQ9 86-172 K157R): as the sequence (Q5SQQ9 86-172 T142I) above, with I57T, K72R counted along it
Chain of MSX2 (Homo sapiens, UniProt P35548 130-214, F161Y) (P35548 130-214 F161Y): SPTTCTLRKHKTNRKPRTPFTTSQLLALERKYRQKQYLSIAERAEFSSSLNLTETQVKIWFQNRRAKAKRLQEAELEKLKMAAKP
Chain of ALX4 (Homo sapiens, UniProt Q9H161 200-286) (Q9H161 200-286): as the sequence (Q9H161 200-286 Q225E) above, with E26Q counted along it
Chain of HOXA7 (Homo sapiens, UniProt P31268 116-202, W177C) (P31268 116-202 W177C): as the sequence (P31268 116-202) above, with W62C counted along it

GGTAATTA: the binding signal in the assay with VENTX is 12.6 upbm affinity estimate (log intensity, higher = more binding, comparable within an allelic series); in the assay with HOXA4 [1] it was 10.9 upbm affinity estimate (log intensity, higher = more binding, comparable within an allelic series); in the assay with HOXA7 [2], 12.6 upbm affinity estimate (log intensity, higher = more binding, comparable within an allelic series); with ALX4 [3], 14.4 upbm affinity estimate (log intensity, higher = more binding, comparable within an allelic series); in the assay with PRRX1 [4] it was 11.6 upbm affinity estimate (log intensity, higher = more binding, comparable within an allelic series); in the assay with HOXB6 [5], 10.4 upbm affinity estimate (log intensity, higher = more binding, comparable within an allelic series). For the same sequence, the binding signal with ALX4 [6] is 13.9 upbm affinity estimate (log intensity, higher = more binding, comparable within an allelic series); with HOXA2 [7], 14.1 upbm affinity estimate (log intensity, higher = more binding, comparable within an allelic series); in the assay with MSX2 [8], 13.3 upbm affinity estimate (log intensity, higher = more binding, comparable within an allelic series); in the assay with HOXA2 [9] it was 14.1 upbm affinity estimate (log intensity, higher = more binding, comparable within an allelic series); in the assay with HOXA4 [10] it was 14.3 upbm affinity estimate (log intensity, higher = more binding, comparable within an allelic series); with MSX2 [11] it was 14.2 upbm affinity estimate (log intensity, higher = more binding, comparable within an allelic series). The binding signal with MSX2 [12] was 13.8 upbm affinity estimate (log intensity, higher = more binding, comparable within an allelic series); with VAX1 [13] it was 14.1 upbm affinity estimate (log intensity, higher = more binding, comparable within an allelic series); with HOXA7 [14], 9.03 upbm affinity estimate (log intensity, higher = more binding, comparable within an allelic series); with ALX1 it was 12.8 upbm affinity estimate (log intensity, higher = more binding, comparable within an allelic series); in the assay with HOXA4 [15] it was 12.8 upbm affinity estimate (log intensity, higher = more binding, comparable within an allelic series); with PRRX1 [16], 13.5 upbm affinity estimate (log intensity, higher = more binding, comparable within an allelic series). For the same sequence, the binding signal in the assay with VAX1 [17] is 14.2 upbm affinity estimate (log intensity, higher = more binding, comparable within an allelic series); in the assay with HOXB6 [18], 12.9 upbm affinity estimate (log intensity, higher = more binding, comparable within an allelic series).
On to AGTAATTA, for which the binding signal with VENTX is 12.5 upbm affinity estimate (log intensity, higher = more binding, comparable within an allelic series); with HOXA4 [1], 10.9 upbm affinity estimate (log intensity, higher = more binding, comparable within an allelic series); with HOXA7 [2], 12.3 upbm affinity estimate (log intensity, higher = more binding, comparable within an allelic series); with ALX4 [3] it was 14.3 upbm affinity estimate (log intensity, higher = more binding, comparable within an allelic series); with PRRX1 [4] it was 11.7 upbm affinity estimate (log intensity, higher = more binding, comparable within an allelic series); in the assay with HOXB6 [5] it was 10.3 upbm affinity estimate (log intensity, higher = more binding, comparable within an allelic series). Further, the binding signal in the assay with ALX4 [6] was 13.8 upbm affinity estimate (log intensity, higher = more binding, comparable within an allelic series); with HOXA2 [7] it was 13.9 upbm affinity estimate (log intensity, higher = more binding, comparable within an allelic series); with MSX2 [8] it was 13.4 upbm affinity estimate (log intensity, higher = more binding, comparable within an allelic series); with HOXA2 [9], 14 upbm affinity estimate (log intensity, higher = more binding, comparable within an allelic series); in the assay with HOXA4 [10], 14.3 upbm affinity estimate (log intensity, higher = more binding, comparable within an allelic series); in the assay with MSX2 [11], 14.2 upbm affinity estimate (log intensity, higher = more binding, comparable within an allelic series). Besides, the binding signal was 13.9 upbm affinity estimate (log intensity, higher = more binding, comparable within an allelic series) with MSX2 [12]; 13.9 upbm affinity estimate (log intensity, higher = more binding, comparable within an allelic series) with VAX1 [13]; 8.88 upbm affinity estimate (log intensity, higher = more binding, comparable within an allelic series) with HOXA7 [14]; 12.7 upbm affinity estimate (log intensity, higher = more binding, comparable within an allelic series) in the assay with ALX1; 12.6 upbm affinity estimate (log intensity, higher = more binding, comparable within an allelic series) with HOXA4 [15]; 13.6 upbm affinity estimate (log intensity, higher = more binding, comparable within an allelic series) in the assay with PRRX1 [16]. Besides, the binding signal in the assay with VAX1 [17] is 13.9 upbm affinity estimate (log intensity, higher = more binding, comparable within an allelic series); in the assay with HOXB6 [18], 12.7 upbm affinity estimate (log intensity, higher = more binding, comparable within an allelic series).
For ATTAATGA, the binding signal with VENTX is 12.2 upbm affinity estimate (log intensity, higher = more binding, comparable within an allelic series); in the assay with HOXA4 [1] it was 10.8 upbm affinity estimate (log intensity, higher = more binding, comparable within an allelic series); with HOXA7 [2], 12 upbm affinity estimate (log intensity, higher = more binding, comparable within an allelic series); in the assay with ALX4 [3], 13.8 upbm affinity estimate (log intensity, higher = more binding, comparable within an allelic series); with PRRX1 [4], 11.2 upbm affinity estimate (log intensity, higher = more binding, comparable within an allelic series); in the assay with HOXB6 [5], 10.3 upbm affinity estimate (log intensity, higher = more binding, comparable within an allelic series). For the same sequence, the binding signal is 12.8 upbm affinity estimate (log intensity, higher = more binding, comparable within an allelic series) with ALX4 [6]; 13.3 upbm affinity estimate (log intensity, higher = more binding, comparable within an allelic series) in the assay with HOXA2 [7]; 13.7 upbm affinity estimate (log intensity, higher = more binding, comparable within an allelic series) with HOXA2 [9]; 14.2 upbm affinity estimate (log intensity, higher = more binding, comparable within an allelic series) in the assay with HOXA4 [10]; 13.4 upbm affinity estimate (log intensity, higher = more binding, comparable within an allelic series) in the assay with VAX1 [13]; 8.94 upbm affinity estimate (log intensity, higher = more binding, comparable within an allelic series) in the assay with HOXA7 [14]. The binding signal with ALX1 is 12.2 upbm affinity estimate (log intensity, higher = more binding, comparable within an allelic series); with HOXA4 [15], 12.2 upbm affinity estimate (log intensity, higher = more binding, comparable within an allelic series); with PRRX1 [16], 13.3 upbm affinity estimate (log intensity, higher = more binding, comparable within an allelic series); in the assay with VAX1 [17], 13.3 upbm affinity estimate (log intensity, higher = more binding, comparable within an allelic series); in the assay with HOXB6 [18], 12.3 upbm affinity estimate (log intensity, higher = more binding, comparable within an allelic series).
For TTAATTAA, the binding signal with VENTX is 12.4 upbm affinity estimate (log intensity, higher = more binding, comparable within an allelic series); in the assay with HOXA4 [1], 11 upbm affinity estimate (log intensity, higher = more binding, comparable within an allelic series); in the assay with HOXA7 [2] it was 12.2 upbm affinity estimate (log intensity, higher = more binding, comparable within an allelic series); with ALX4 [3], 14.7 upbm affinity estimate (log intensity, higher = more binding, comparable within an allelic series); with PRRX1 [4] it was 12.1 upbm affinity estimate (log intensity, higher = more binding, comparable within an allelic series); with HOXB6 [5], 10.3 upbm affinity estimate (log intensity, higher = more binding, comparable within an allelic series). For the same sequence, the binding signal was 14.7 upbm affinity estimate (log intensity, higher = more binding, comparable within an allelic series) in the assay with ALX4 [6]; 13.7 upbm affinity estimate (log intensity, higher = more binding, comparable within an allelic series) with HOXA2 [7]; 13.1 upbm affinity estimate (log intensity, higher = more binding, comparable within an allelic series) in the assay with MSX2 [8]; 13.7 upbm affinity estimate (log intensity, higher = more binding, comparable within an allelic series) in the assay with HOXA2 [9]; 14.3 upbm affinity estimate (log intensity, higher = more binding, comparable within an allelic series) with HOXA4 [10]; 13.9 upbm affinity estimate (log intensity, higher = more binding, comparable within an allelic series) in the assay with MSX2 [11]. For the same sequence, the binding signal is 13.5 upbm affinity estimate (log intensity, higher = more binding, comparable within an allelic series) with MSX2 [12]; 13.6 upbm affinity estimate (log intensity, higher = more binding, comparable within an allelic series) with VAX1 [13]; 8.85 upbm affinity estimate (log intensity, higher = more binding, comparable within an allelic series) with HOXA7 [14]; 12.9 upbm affinity estimate (log intensity, higher = more binding, comparable within an allelic series) in the assay with ALX1; 13.1 upbm affinity estimate (log intensity, higher = more binding, comparable within an allelic series) with HOXA4 [15]; 13.7 upbm affinity estimate (log intensity, higher = more binding, comparable within an allelic series) with PRRX1 [16]. Moreover, the binding signal with VAX1 [17] is 13.5 upbm affinity estimate (log intensity, higher = more binding, comparable within an allelic series); in the assay with HOXB6 [18] it was 12.5 upbm affinity estimate (log intensity, higher = more binding, comparable within an allelic series).
